What all share (test): DAPPL (digital affinity profiling via proximity ligation, sequencing); 10 mM Tris-HCl pH 7.5, 50 mM NaCl, 1 mM DTT, 4% glycerol, room temperature, 30 min; GST-TFs on glutathione beads, 16-mer random dsDNA library, 0.1% formaldehyde crosslink after washing; high values mean tight binding
For one test, the target named is T1, FEV (Homo sapiens, UniProt Q99581 1-238).
T1 sequence: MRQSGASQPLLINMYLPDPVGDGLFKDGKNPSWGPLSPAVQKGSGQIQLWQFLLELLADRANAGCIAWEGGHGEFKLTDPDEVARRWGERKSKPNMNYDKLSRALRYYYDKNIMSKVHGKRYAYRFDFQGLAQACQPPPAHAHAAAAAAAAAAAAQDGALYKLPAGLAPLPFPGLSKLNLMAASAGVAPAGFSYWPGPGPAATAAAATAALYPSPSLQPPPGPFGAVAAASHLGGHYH
As to conditions: protein: recombinant; tags: N-terminal GST; dsDNA, one strand shown. The procedure, abridged: (§1)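 Binding signal is given per hexamer as its read frequency for a factor divided by its frequency in the tag-only sample. GST-fused human transcription factors were expressed in yeast, captured on glutathione beads, barcoded with DNA and pooled with that sample, then incubated with 200 nmole of a 16-mer random double-stranded DNA library in Tris/NaCl/DTT/glycerol buffer for 30 min at room temperature. The pools were then washed, crosslinked, proximity-ligated, amplified by PCR and sequenced on an Illumina NextSeq500.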

The target in a further test is ETV5 (Homo sapiens, UniProt P41161 1-510). The settings on record: protein: recombinant; tags: N-terminal GST; dsDNA, one strand shown. The procedure, abridged: as §1
The target of a further test is HSF1 (Homo sapiens, UniProt Q00613 1-529). As to conditions: protein: recombinant; tags: N-terminal GST; chain copies: 3; dsDNA, one strand shown. The procedure, abridged: as §1
A further test addresses T2, SPIC (Homo sapiens, UniProt Q8N5J4 1-248).
T2 sequence: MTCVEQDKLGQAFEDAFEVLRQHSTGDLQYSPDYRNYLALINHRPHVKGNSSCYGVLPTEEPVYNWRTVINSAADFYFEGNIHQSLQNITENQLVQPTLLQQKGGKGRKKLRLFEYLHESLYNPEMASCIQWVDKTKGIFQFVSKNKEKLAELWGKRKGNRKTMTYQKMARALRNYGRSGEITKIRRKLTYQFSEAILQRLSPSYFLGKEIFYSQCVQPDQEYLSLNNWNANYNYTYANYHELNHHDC
As to conditions: protein: recombinant; tags: N-terminal GST; dsDNA, one strand shown. The procedure, abridged: as §1

Another test concerns the target ELF4 (Homo sapiens, UniProt Q99607 1-663). The settings on record: protein: recombinant; tags: N-terminal GST; dsDNA, one strand shown. The procedure, abridged: as §1
The target in the next test is T3, ELK4 (Homo sapiens, UniProt P28324-2 1-405).
T3 sequence: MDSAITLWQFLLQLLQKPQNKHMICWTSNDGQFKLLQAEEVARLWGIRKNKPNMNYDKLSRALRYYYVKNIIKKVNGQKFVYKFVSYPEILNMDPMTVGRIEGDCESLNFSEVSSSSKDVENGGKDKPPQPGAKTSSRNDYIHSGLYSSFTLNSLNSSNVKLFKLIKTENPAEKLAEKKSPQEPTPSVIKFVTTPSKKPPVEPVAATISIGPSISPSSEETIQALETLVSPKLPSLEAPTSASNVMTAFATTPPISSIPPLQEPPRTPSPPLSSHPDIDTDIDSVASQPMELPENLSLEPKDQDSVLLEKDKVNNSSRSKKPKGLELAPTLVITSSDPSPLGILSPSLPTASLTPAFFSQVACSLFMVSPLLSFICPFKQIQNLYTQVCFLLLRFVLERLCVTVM
The settings on record: protein: recombinant; tags: N-terminal GST; dsDNA, one strand shown. The procedure, abridged: as §1

The next test has as its target T4, ETV2 (Homo sapiens, UniProt O00321 1-342).
T4 sequence: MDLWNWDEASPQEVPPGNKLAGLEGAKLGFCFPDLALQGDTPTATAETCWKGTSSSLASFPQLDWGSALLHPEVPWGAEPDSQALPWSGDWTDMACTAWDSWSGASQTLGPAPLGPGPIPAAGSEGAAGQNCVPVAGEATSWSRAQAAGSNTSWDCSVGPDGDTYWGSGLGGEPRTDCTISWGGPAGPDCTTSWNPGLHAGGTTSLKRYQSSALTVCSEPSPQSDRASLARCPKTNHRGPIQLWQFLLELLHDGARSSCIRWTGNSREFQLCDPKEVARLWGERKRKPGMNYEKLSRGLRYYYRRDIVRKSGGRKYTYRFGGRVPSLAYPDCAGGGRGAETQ
As to conditions: protein: recombinant; tags: N-terminal GST; dsDNA, one strand shown. In a few lines: as §1

The target of a further test is T5, ELF3 (Homo sapiens, UniProt P78545 1-371).
T5 sequence: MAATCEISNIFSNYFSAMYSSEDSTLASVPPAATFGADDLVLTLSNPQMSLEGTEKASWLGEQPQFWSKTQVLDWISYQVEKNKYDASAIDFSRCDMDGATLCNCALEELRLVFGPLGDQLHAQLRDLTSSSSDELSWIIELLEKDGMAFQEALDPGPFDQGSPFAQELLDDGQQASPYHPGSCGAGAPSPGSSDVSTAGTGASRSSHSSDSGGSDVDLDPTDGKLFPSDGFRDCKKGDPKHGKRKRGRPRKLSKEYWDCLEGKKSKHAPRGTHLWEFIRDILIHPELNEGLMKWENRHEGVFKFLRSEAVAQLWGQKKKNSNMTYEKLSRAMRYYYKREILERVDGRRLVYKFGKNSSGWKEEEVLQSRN
As to conditions: protein: recombinant; tags: N-terminal GST; dsDNA, one strand shown. In a few lines:
as §1

The next test concerns the target CRX (Homo sapiens, UniProt O43186 1-299). The settings on record: protein: recombinant; tags: N-terminal GST; dsDNA, one strand shown. In a few lines: as §1
A further test concerns the target ETV1 (Homo sapiens, UniProt P50549 1-477). The settings on record: protein: recombinant; tags: N-terminal GST; dsDNA, one strand shown. The procedure, abridged: as §1
The target of the next test is T6, ERF (Homo sapiens, UniProt P50548 1-548).
T6 sequence: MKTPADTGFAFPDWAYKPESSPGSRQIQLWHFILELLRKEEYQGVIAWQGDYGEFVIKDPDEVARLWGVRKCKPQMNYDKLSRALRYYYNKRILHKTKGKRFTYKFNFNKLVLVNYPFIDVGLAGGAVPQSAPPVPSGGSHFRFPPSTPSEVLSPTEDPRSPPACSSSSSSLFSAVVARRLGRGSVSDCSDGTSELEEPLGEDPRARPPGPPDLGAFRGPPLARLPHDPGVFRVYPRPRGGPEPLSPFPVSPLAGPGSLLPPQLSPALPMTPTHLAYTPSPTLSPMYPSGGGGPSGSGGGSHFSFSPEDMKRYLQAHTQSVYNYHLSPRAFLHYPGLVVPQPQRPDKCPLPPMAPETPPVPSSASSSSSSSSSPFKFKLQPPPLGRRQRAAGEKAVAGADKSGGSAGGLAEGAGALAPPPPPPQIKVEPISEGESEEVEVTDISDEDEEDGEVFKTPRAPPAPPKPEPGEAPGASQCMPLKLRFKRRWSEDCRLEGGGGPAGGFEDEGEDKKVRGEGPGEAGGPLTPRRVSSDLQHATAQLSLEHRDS
The settings on record: protein: recombinant; tags: N-terminal GST; dsDNA, one strand shown. In a few lines: as §1

The next test concerns the target T7, ETV3L (Homo sapiens, UniProt Q6ZN32 1-361).
T7 sequence: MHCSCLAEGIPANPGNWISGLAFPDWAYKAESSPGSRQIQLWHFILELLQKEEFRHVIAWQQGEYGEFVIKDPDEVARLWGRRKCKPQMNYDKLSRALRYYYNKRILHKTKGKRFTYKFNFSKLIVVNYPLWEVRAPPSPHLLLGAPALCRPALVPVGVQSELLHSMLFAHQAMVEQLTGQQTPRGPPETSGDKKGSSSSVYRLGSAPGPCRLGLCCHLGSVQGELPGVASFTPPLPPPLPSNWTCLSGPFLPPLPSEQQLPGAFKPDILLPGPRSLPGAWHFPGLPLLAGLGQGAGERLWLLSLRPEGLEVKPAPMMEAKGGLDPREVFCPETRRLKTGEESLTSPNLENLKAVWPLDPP
As to conditions: protein: recombinant; tags: N-terminal GST; dsDNA, one strand shown. The procedure, abridged: as §1

The target in the next test is T8, ETS2 (Homo sapiens, UniProt P15036 1-469).
T8 sequence: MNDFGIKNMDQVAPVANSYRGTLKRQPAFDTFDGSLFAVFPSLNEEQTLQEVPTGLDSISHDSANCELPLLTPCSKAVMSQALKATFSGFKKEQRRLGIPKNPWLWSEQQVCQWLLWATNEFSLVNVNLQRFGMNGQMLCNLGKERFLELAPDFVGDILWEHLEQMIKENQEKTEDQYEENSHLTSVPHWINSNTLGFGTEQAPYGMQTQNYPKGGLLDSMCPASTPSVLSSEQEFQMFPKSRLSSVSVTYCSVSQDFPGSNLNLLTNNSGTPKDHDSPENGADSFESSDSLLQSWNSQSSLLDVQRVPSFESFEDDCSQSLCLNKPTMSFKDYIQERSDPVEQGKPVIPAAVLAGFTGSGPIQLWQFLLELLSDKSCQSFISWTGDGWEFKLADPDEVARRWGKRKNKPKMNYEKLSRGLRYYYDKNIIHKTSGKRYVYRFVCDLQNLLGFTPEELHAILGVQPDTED
As to conditions: protein: recombinant; tags: N-terminal GST; dsDNA, one strand shown. In a few lines: as §1

A further test concerns the target T9, SPDEF (Homo sapiens, UniProt O95238 1-335).
T9 sequence: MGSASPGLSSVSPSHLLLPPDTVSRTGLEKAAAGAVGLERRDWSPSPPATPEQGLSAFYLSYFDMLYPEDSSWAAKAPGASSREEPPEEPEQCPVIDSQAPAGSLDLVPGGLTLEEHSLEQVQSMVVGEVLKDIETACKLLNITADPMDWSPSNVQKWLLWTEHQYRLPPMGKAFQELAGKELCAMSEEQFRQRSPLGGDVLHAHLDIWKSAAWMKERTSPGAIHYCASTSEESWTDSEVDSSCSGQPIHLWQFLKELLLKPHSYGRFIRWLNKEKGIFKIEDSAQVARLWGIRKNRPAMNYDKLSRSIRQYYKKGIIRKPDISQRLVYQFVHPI
The settings on record: protein: recombinant; tags: N-terminal GST; dsDNA, one strand shown. In a few lines: as §1

In a further test the target is T10, ETV7 (Homo sapiens, UniProt Q9Y603 1-341).
T10 sequence: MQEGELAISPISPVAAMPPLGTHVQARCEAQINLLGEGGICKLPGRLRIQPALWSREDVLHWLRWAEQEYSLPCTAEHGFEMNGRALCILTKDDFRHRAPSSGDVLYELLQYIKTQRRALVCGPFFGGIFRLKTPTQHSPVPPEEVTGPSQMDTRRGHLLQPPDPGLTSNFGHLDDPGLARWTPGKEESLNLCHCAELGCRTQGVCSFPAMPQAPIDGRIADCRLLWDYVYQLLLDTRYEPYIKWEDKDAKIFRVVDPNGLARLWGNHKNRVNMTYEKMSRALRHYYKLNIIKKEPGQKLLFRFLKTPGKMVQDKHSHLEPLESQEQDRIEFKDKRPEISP
As to conditions: protein: recombinant; tags: N-terminal GST; dsDNA, one strand shown. In a few lines:
as §1

The target in the next test is T11, ELF5 (Homo sapiens, UniProt Q9UKW6-2 1-255).
T11 sequence: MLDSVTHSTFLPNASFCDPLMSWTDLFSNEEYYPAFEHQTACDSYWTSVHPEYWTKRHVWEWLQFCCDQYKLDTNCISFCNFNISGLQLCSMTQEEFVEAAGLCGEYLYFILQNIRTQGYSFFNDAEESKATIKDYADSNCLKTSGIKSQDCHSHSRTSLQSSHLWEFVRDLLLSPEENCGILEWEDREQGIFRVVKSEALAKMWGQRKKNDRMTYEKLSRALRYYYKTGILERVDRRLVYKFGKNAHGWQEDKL
As to conditions: protein: recombinant; tags: N-terminal GST; dsDNA, one strand shown. The procedure, abridged: as §1

In the next test the target is T12, ETV3 (Homo sapiens, UniProt P41162-2 1-143).
T12 sequence: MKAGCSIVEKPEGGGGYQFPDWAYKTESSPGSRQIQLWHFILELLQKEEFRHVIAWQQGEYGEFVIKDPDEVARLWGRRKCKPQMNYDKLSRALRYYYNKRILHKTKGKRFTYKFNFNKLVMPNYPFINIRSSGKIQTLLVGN
As to conditions: protein: recombinant; tags: N-terminal GST; dsDNA, one strand shown. The procedure, abridged: as §1

The next test addresses ETV6 (Homo sapiens, UniProt P41212 1-452). As to conditions: protein: recombinant; tags: N-terminal GST; dsDNA, one strand shown. In a few lines:
as §1

From article PMC7862700, “An all-to-all approach to the identification of sequence-specific readers for epigenetic DNA modifications on cytosine” come the findings set out here.

Chain of ELF4 (Q99607 whole entry): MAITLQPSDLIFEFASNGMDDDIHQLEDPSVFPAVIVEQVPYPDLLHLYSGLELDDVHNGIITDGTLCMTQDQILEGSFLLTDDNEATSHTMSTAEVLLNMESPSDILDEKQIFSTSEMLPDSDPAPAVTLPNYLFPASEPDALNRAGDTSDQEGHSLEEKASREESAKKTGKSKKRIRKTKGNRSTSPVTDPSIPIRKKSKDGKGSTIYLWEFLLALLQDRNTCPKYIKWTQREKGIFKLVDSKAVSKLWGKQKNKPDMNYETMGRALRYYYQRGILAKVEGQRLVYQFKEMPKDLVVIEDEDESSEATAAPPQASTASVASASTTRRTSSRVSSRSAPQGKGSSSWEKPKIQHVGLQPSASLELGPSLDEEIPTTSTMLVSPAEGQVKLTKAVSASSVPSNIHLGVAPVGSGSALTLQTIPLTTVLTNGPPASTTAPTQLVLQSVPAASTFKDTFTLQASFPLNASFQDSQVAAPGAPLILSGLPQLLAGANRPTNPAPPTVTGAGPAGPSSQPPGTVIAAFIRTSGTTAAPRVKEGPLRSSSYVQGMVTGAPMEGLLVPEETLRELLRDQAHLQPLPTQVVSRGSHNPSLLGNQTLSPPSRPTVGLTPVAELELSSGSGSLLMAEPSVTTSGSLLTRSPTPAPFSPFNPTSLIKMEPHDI
Chain of ETV1 (P50549 whole entry): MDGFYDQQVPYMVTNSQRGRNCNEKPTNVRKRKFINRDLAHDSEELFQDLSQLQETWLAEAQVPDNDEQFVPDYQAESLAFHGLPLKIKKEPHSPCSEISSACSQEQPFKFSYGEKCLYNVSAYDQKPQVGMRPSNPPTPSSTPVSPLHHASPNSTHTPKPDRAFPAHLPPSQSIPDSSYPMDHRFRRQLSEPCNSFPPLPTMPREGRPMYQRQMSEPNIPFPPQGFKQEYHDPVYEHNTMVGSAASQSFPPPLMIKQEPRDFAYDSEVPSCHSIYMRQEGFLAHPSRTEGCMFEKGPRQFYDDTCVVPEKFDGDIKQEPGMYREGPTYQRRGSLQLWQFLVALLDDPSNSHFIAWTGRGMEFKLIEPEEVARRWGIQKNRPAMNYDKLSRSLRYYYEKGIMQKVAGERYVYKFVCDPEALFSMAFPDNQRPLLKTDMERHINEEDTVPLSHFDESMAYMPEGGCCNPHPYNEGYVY
Chain of ETV5 (P41161 whole entry): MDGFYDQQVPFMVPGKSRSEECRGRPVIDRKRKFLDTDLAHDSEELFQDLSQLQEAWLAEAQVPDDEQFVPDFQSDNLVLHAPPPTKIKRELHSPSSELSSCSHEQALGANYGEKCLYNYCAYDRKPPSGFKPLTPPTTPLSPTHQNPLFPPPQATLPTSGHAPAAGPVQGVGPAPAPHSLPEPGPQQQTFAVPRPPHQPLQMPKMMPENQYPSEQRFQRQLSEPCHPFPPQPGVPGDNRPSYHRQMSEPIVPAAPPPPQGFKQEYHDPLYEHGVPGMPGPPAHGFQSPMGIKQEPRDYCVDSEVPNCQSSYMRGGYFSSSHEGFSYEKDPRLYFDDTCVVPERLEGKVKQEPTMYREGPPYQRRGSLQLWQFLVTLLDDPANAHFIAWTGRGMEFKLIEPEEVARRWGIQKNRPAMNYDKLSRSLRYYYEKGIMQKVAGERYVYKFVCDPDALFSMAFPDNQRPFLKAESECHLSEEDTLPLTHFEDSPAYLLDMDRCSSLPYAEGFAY
Chain of ETV6 (P41212 whole entry): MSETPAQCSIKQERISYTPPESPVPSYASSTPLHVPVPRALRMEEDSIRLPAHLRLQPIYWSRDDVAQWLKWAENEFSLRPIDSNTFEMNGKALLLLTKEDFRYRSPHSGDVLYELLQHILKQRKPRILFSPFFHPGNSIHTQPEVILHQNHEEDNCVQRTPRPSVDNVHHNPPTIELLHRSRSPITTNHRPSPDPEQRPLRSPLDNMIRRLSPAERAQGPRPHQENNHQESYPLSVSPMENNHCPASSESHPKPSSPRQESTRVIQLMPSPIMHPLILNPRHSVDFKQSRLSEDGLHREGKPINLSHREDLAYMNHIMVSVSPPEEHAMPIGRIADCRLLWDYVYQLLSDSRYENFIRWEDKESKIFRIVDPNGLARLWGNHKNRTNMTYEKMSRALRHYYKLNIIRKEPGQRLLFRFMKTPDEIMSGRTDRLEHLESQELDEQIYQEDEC
Chain of HSF1 (Q00613 whole entry): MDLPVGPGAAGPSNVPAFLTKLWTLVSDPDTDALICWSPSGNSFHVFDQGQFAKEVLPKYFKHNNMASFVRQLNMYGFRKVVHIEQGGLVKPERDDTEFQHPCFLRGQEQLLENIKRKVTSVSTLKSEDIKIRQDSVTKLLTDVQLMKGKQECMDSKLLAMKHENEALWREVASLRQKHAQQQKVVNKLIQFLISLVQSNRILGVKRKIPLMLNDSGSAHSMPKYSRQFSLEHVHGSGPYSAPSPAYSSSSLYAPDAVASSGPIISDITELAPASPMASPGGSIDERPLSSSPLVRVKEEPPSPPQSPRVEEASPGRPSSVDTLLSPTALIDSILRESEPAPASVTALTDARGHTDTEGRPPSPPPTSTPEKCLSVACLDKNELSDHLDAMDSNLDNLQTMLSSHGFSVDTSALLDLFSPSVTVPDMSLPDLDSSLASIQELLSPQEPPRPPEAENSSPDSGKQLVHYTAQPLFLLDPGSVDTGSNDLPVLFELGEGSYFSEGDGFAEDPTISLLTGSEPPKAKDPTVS
Chain of CRX (O43186 whole entry): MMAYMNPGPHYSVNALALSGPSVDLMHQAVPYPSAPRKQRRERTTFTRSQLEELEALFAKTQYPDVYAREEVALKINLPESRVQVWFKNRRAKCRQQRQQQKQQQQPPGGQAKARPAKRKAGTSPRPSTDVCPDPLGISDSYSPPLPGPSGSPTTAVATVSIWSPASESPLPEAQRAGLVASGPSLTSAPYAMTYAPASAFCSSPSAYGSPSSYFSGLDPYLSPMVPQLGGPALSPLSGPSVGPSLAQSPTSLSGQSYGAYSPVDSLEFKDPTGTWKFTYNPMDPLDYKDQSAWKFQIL

In the case of TATGAC, the binding signal with FEV was 1.25 fold enrichment (6-mer frequency, TF over GST control); with ETV5, 1.33 fold enrichment (6-mer frequency, TF over GST control); in the test with HSF1, 1.18 fold enrichment (6-mer frequency, TF over GST control); with SPIC, 1.28 fold enrichment (6-mer frequency, TF over GST control); with ELF4 it was 1.32 fold enrichment (6-mer frequency, TF over GST control); with ELK4 it was 1.45 fold enrichment (6-mer frequency, TF over GST control). The binding signal with ETV2 is 1.23 fold enrichment (6-mer frequency, TF over GST control); with ELF3 it was 1.45 fold enrichment (6-mer frequency, TF over GST control); with CRX it was 1.23 fold enrichment (6-mer frequency, TF over GST control); with ETV1, 1.26 fold enrichment (6-mer frequency, TF over GST control); in the test with ERF, 1.39 fold enrichment (6-mer frequency, TF over GST control); in the test with ETV3L, 1.36 fold enrichment (6-mer frequency, TF over GST control). Moreover, the binding signal in the test with ETS2 is 1.31 fold enrichment (6-mer frequency, TF over GST control); with SPDEF it was 1.33 fold enrichment (6-mer frequency, TF over GST control); with ETV7, 1.29 fold enrichment (6-mer frequency, TF over GST control); in the test with ELF5, 1.29 fold enrichment (6-mer frequency, TF over GST control); with ETV3, 1.2 fold enrichment (6-mer frequency, TF over GST control); in the test with ETV6, 1.25 fold enrichment (6-mer frequency, TF over GST control).
